Screening data from PubChem BioAssay.
Rows were chosen to be rich in hits. Some 6.7% of all compounds tested hit in one or more screens of this group.
GDH-TPI counter – counter-screen for M. tuberculosis FBA inhibitors: GDH-TPI coupled enzymes | GDH-TPI coupled enzyme counterscreen, NADH absorbance | inhibition, % at 4.8 µM | hit rate 1.2% among 360,000 | AID 588335; in the data active = inhibition above about 30%;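 note: 0% = DMSO wells and 100% = wells lacking the enzyme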
Anthrax LF inh2 – blocks Bacillus anthracis lethal factor protease | P15917 | multiplex microsphere protease cleavage assay, LF | inhibition, % at 10 µM | hit rate 0.12% among 360,000; note: plate controls were buffer without enzyme for full effect and enzyme alone for no effect
Target sequence (P15917 whole entry, looked up): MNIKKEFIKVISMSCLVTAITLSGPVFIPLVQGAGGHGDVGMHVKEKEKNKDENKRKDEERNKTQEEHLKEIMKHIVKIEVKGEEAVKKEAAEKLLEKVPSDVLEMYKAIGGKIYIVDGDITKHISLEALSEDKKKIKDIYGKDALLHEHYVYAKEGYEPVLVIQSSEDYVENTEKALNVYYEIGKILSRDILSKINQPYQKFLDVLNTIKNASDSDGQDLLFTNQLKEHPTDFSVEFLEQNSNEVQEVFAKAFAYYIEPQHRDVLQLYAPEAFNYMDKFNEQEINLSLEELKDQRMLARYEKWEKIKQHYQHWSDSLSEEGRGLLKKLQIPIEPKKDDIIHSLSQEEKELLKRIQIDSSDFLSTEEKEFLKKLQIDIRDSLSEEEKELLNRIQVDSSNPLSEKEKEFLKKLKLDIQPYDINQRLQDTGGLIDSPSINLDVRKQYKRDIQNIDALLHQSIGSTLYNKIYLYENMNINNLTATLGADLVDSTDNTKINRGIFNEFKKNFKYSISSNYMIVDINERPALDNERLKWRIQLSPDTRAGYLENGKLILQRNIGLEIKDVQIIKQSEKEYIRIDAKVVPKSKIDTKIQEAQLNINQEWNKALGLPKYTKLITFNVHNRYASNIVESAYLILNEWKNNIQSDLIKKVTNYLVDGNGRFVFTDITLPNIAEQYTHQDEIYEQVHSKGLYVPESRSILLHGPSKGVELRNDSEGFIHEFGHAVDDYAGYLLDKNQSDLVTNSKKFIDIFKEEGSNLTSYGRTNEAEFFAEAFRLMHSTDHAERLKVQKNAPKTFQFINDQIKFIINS
BoNT-F LC inh – inhibitors of Botulinum neurotoxin F light chain protease; Multiplex microsphere protease cleavage assay, flow cytometry; inhibition, % at 10 µM; hit rate 0.22% among 360,000; in the data active = inhibition above about 35%, passing the limit was not always enough; inconclusive = no clear call, values can overlap the other calls; note: plate controls were buffer without enzyme for full effect and enzyme alone for no effect
BoNT-A LC inh2 – BoNT A light chain protease inhibition; multiplex microsphere protease substrate cleavage, flow cytometry; hit rate 0.17% among 360,000; inhibition, % at 10 µM; note: plate controls were buffer without enzyme for full effect and enzyme alone for no effect
Bead autofluor – counter-screen for toxin protease inhibitors: compound fluorescence | compound autofluorescence counterscreen, microsphere flow cytometry; hits give high values | hit rate 3.1% among 360,000 | fluorescence intensity (test concentration not listed) | AID 624483; in the data active = fluorescence intensity above about 16000; inconclusive = no clear call, values can overlap the other calls
Mtb FBA inh – inhibitors of M. tuberculosis fructose-bisphosphate aldolase. P9WQA3. hit rate 2.3% among 360,000. purified M. tuberculosis FBA, fluorescence read-out. inhibition, % at 1 µM; in the data active = inhibition above about 27%;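 note: 0% = vehicle and 100% = reference inhibitor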
An asterisk follows results filed as active; u = inconclusive; x = no result given. Cut-off read from the data, not from the text of the source, unless noted: active = inhibition above about 30%; inconclusive = no clear call, values can overlap the other calls; inactive = below that.

SMILES	GDH-TPI counter	Anthrax LF inh2	BoNT-F LC inh	BoNT-A LC inh2	Bead autofluor	Mtb FBA inh
COc1cccc(NC(=O)CSc2nnc(Cc3ccc(C)cc3)c(=O)n2N)c1	-7	1	9	4	u	-2
N/C(=N\OC(=O)c1ccc(Cl)c([N+](=O)[O-])c1)c1ccccc1	2	-11	63*	5	3228	-1
Cc1ccccc1-c1nnc(NC(=O)c2ccc(N3C(=O)CCC3=O)cc2)s1	33*	-10	-5	-1	6000	4
CCn1c(SCC(=O)N2CCCC(C)C2)nnc1-c1ccc(S(=O)(=O)N2CCN(C)CC2)cc1 (stereo unspecified)	-7	-6	-2	0	5786	11
COc1ccc(/C=C2\SC(=O)N(CCNC(=O)C3=COCCO3)C2=O)cc1	31*	0	8	1	6082	2
O=C(OCCN1CCN(c2ncc(C(F)(F)F)cc2Cl)CC1)c1ccc(Cl)cc1	-5	-1	-5	0	2795	-2
O=C(CN(CCc1ccccc1)S(=O)(=O)c1ccc(Br)cc1)N/N=C/c1ccc2c(c1)OCO2	0	0	-3	0	2228	-4
Cc1ccnc(SCC(=O)N2CCN(c3cccc(Cl)c3)CC2)n1	-2	-6	3	0	9779	2
O=c1[nH]c(SCc2ccccc2Cl)nc2c1CCCC2	-11	1	-3	-1	20115*	3
COc1cc(C(=O)Nc2scc(-c3ccc(C)cc3)c2C(=O)O)cc(OC)c1OC	11	-5	u	-4	4034	4
O=C1C=CN(Cc2ccccc2)C(c2ccccc2)C1 (stereo unspecified)	35*	2	4	0	3026	-3
O=C(c1ccccc1)N1N=C(C(F)(F)F)CC1(O)c1ccc(F)cc1 (stereo unspecified)	2	-2	-1	-1	3913	-1
N#C/C(=C\c1cc2c(cc1Br)OCO2)c1ccc(C(=O)O)cc1	31*	7	20	2	3515	0
COC(=O)C1C(=O)C2=C(CC1C)NC(C)=C(C(=O)OC(C)C)C2c1ccc(OC)c(O)c1 (stereo unspecified)	23	2	3	1	22658*	3
CCCCNC(=S)NCc1ccc2c(c1)cc(C)n2C	7	-42	-76	30*	3100	-3
COc1cc(/C=N/NC(=O)c2ccc3c(c2)OCCO3)cc(Br)c1O	36*	-2	-5	0	5586	0
Cc1ccc(C)c(S(=O)(=O)c2c(N)n(/N=C/c3ccco3)c3nc4ccccc4nc23)c1	22	1	3	1	7960	20
CC1=CN2C(=NC(=O)CC2(C)C(=O)N(CC(=O)NC2CCCC2)Cc2ccc(Cl)cc2)C=C1 (stereo unspecified)	0	0	-5	-2	5747	117*
Cc1ccc(C)c(NC(=O)CSc2nnc(CCNC(=O)OC(C)(C)C)o2)c1	5	6	0	1	15807	-3
CCCOc1ccc(C(=O)NC(=S)Nc2nc(C)c(C(=O)N(C)C)s2)cc1	17	-21	15	11	18538*	-1
Cc1cc(=O)[nH]c(N/N=C/c2ccc(-c3ccc(F)cc3)o2)n1	37*	-3	-2	-1	5983	0
CSc1nc(NC(C)(C)C)nc(Oc2ccc(=O)[nH]n2)n1	-15	-4	-1	1	19465*	-2
COc1cc(/C=C/c2ccc3c([N+](=O)[O-])cccc3n2)ccc1OCC(=O)O	39*	-3	-3	0	4271	-4
C=CCS(=O)(=O)N1CCCC(N(C)CCc2ccc(OC)c(OC)c2)C1 (stereo unspecified)	2	-5	-26	-2	4608	2
Cc1ccc(C(=O)O/N=C2\CCSc3ccc(C)cc32)cc1	-9	-5	0	u	19396*	-4
SMILES	GDH-TPI counter	Anthrax LF inh2	BoNT-F LC inh	BoNT-A LC inh2	Bead autofluor	Mtb FBA inh
CC(C)c1nc(NCc2ccccc2)c(C#N)c2c1CCCC2	13	-5	-20	-2	4804	0
COc1ccccc1NCCC(=O)O	13	-1	3	-1	3623	2
O=C(OCc1ccccc1)N1CCC2CC1c1cc(N3CCN(S(=O)(=O)c4cccc(C(F)(F)F)c4)CC3)ccc12 (stereo unspecified)	15	-11	-1	-1	3040	5
COc1ccc(/C=N/n2c(N)nc3ccccc32)cc1OC	30	-11	7	0	5915	1
Cn1nc(-c2ccc(N3CCCCC3)c(NC(=O)c3ccco3)c2)c2ccccc2c1=O	2	-2	-2	u	23305*	1
COC(=O)c1ccc(COc2ccc(/C=N/Nc3cccc(C(=O)O)c3)cc2)cc1	8	-5	-8	0	4078	2
